Source: the supplement of paper PMC9694430
Where a name gives a salt, the structure may show the parent alone.

Columns and labels:
Test in all cases: thermal shift delta Tm vs DMSO control; higher = stronger stabilization (binding)
Details in all cases: 12.5 µM; protein concentration 2 µM
LOC_OS01G01410-cb001 = tested on: LOC_OS01G01410-cb001
In short: (§1)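 The melting temperature shift given here is a triplicate mean, measured against protein that received only DMSO. Melting temperatures came from Boltzmann fits of differential scanning fluorimetry data on E. coli-expressed, purified rice kinase domain constructs. Each 19.5 μl well contained 2 μM kinase, 100 mM potassium phosphate pH 7.5, 150 mM NaCl, 10% glycerol, 5 × SYPRO Orange and compound in DMSO. Plates were scanned from 25°C to 95°C at 0.05°C/s.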

LOC_OS01G02750-cb003 = tested on: LOC_OS01G02750-cb003
In short: as §1

LOC_OS01G10900-cb004 = tested on: LOC_OS01G10900-cb004
In short: as §1

LOC_OS01G13800-cb001 = tested on: LOC_OS01G13800-cb001
In short: as §1

LOC_OS01G14860-cb001 = tested on: LOC_OS01G14860-cb001
In short: as §1

LOC_OS01G21960-cb002 = tested on: LOC_OS01G21960-cb002
In short: as §1

LOC_OS01G39600-cb002 = tested on: LOC_OS01G39600-cb002
In short: as §1

LOC_OS01G48390-cb002 = tested on: LOC_OS01G48390-cb002
In short: as §1

LOC_OS01G51400-cb002 = tested on: LOC_OS01G51400-cb002
In short: as §1

LOC_OS01G52050-cb004 = tested on: T1, LOC_OS01G52050-cb004
T1 sequence (whole entry): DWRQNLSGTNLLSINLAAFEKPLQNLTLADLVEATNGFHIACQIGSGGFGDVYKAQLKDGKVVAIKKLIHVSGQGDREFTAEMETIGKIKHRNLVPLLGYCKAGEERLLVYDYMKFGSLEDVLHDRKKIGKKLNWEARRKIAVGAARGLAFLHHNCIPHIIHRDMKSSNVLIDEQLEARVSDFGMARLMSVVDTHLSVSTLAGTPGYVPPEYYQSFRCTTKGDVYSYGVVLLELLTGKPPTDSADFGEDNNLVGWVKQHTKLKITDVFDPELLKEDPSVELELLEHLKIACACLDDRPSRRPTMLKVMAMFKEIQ
In short: as §1

| SMILES | thermal shift delta Tm (LOC_OS01G01410-cb001) | thermal shift delta Tm (LOC_OS01G02750-cb003) | thermal shift delta Tm (LOC_OS01G10900-cb004) | thermal shift delta Tm (LOC_OS01G13800-cb001) | thermal shift delta Tm (LOC_OS01G14860-cb001) | thermal shift delta Tm (LOC_OS01G21960-cb002) | thermal shift delta Tm (LOC_OS01G39600-cb002) | thermal shift delta Tm (LOC_OS01G48390-cb002) | thermal shift delta Tm (LOC_OS01G51400-cb002) | thermal shift delta Tm (LOC_OS01G52050-cb004) |
| --- | --- | --- | --- | --- | --- | --- | --- | --- | --- | --- |
| Nc1cccc(-c2cc3c(Oc4cccc(O)c4)ncnc3[nH]2)c1 | 2.64 °C | 1.81 °C | 1.53 °C | 0.59 °C | 4.88 °C | 1.92 °C | 3.68 °C | 2.32 °C | 0.45 °C | 2.13 °C |
| O=c1cc(N2CCOCC2)oc2c(-c3ccccc3)cccc12 | 1.06 °C | -0.94 °C | 3.69 °C | 0.14 °C | 0.93 °C | 0.79 °C | 0.29 °C | 1.24 °C | 0.33 °C | 0.42 °C |
| Nc1nc(Nc2ccc(S(N)(=O)=O)cc2)nn1C(=O)c1c(F)cccc1F | 4.86 °C | 1.06 °C | 0.71 °C | 0.59 °C | 5.95 °C | 1.73 °C | 4.79 °C | 5.9 °C | 0.49 °C | 5.43 °C |
| Cc1ncc(CO)c(CO)c1O [Pyridoxine] | -0.03 °C | 0.64 °C | 0.29 °C | -0.11 °C | 0.24 °C | 0.13 °C | -0.13 °C | 0.22 °C | 0.06 °C | 4.05 °C |
| Cc1cc([C@@H](C)Nc2ccccc2C(=O)O)c2nc(N3CCOCC3)cc(=O)n2c1 | 0.29 °C | 1.55 °C | 0.27 °C | 0.31 °C | 0.56 °C | 1.03 °C | 0.03 °C | 0.29 °C | 0.07 °C | 0.43 °C |
| CS(=O)(=O)c1cccc(CNc2nc(Nc3ccc4c(c3)CCC(=O)N4)ncc2C(F)(F)F)c1 | 3.58 °C | 3.6 °C | 1.39 °C | -0.34 °C | 3.83 °C | 3.04 °C | 7.76 °C | 3.42 °C | 2.2 °C | 5.18 °C |
| CCCS(=O)(=O)Nc1ccc(F)c(C(=O)c2c[nH]c3ncc(-c4ccc(Cl)cc4)cc23)c1F [Vemurafenib (PLX4032, RG7204)] | 3.81 °C | 7.84 °C | 6.74 °C | 1.27 °C | 4.3 °C | 2.86 °C | 11.7 °C | 3.18 °C | 1.03 °C | 11.1 °C |
| Oc1ccc(Nc2nc(-c3ccc(Cl)cc3)cs2)cc1 | 1.11 °C | 3.1 °C | 0.5 °C | 0.46 °C | 1.41 °C | -0.09 °C | 4.96 °C | 1.3 °C | 1.51 °C | 3.09 °C |
| O=c1cc(-c2ccccc2)oc2c(O)c(O)ccc12 [7,8-Dihydroxyflavone] | 2.01 °C | 2.3 °C | 0.12 °C | 2.97 °C | 3.88 °C | 3.56 °C | 0.49 °C | 1.55 °C | 0.69 °C | 1.44 °C |
| O=C1c2ccc(Nc3ccc(F)cc3F)cc2CCc2ccc(OC[C@H](O)CO)cc21 [Skepinone-L] | 0.24 °C | 1.29 °C | 1.14 °C | -0.71 °C | 0.36 °C | 0.57 °C | -1.35 °C | 0.21 °C | -0.11 °C | 0.04 °C |
| O=C1CCc2c(Oc3ccc4c(c3)[C@@H]3[C@H](O4)[C@H]3c3nc4cc(C(F)(F)F)ccc4[nH]3)ccnc2N1 [Lifirafenib (BGB-283)] | 1.01 °C | 3.41 °C | 2.3 °C | 1.54 °C | 5.38 °C | 1.8 °C | 0.61 °C | 1.85 °C | 0.55 °C | 2.71 °C |
| CCCCCCCCCCCCCCCCn1cc[n+](Cc2ccccc2)c1C | -2.01 °C | -7.84 °C | -4.55 °C | -6.34 °C | -18.6 °C | -3.32 °C | -5.39 °C | -5.85 °C | -9.26 °C | -3.57 °C |
| CONC(=O)c1ccccc1Nc1cc(Nc2cc(C)nn2C(C)C)ncc1Cl | 0.19 °C | 1.48 °C | 0.57 °C | -0.17 °C | 0.66 °C | 0.75 °C | 4.21 °C | 1.49 °C | 0.4 °C | 3.96 °C |
| O=C1Nc2ccc(CN3C(=O)CSC3=O)cc2/C1=C/c1cc(CN2CCOCC2)c[nH]1 | 1.25 °C | 3.61 °C | 0.75 °C | 0.08 °C | 0.42 °C | 0.16 °C | 0.49 °C | 1.28 °C | 0.13 °C | 2.79 °C |
| CCN(CC)CCNC(=O)c1c(C)[nH]c(/C=C2\C(=O)Nc3ccc(-c4csc(-c5ccccc5)n4)cc32)c1C [Amcasertib (BBI503)] | 3.77 °C | 0.02 °C | 5.39 °C | -0.01 °C | 1.64 °C | 1.66 °C | 4.12 °C | -0.28 °C | 0.02 °C | -0.1 °C |
| Cc1ccc(-n2nc(C(C)(C)C)cc2NC(=O)NCc2cc(F)ccc2Oc2ccc3c(cnn3CCO)c2)cc1 [Pexmetinib (ARRY-614)] | 0.56 °C | 1.41 °C | 0.65 °C | -0.01 °C | 0.85 °C | 1.27 °C | 0.75 °C | 1.8 °C | 0.36 °C | 1.87 °C |
| Cc1cc(O)c(-c2ccc([C@@H](C)CN)cc2)c2c1[nH]c(=O)c1sccc12 [OTS514 hydrochloride] | 0.18 °C | 0.75 °C | 1.18 °C | 0.58 °C | 5.36 °C | 1.5 °C | 0.36 °C | 1.38 °C | -0.1 °C | 1.82 °C |
| C=CC(=O)N1CCC(Oc2cc3c(Nc4ccc(Cl)c(Cl)c4F)ncnc3cc2OC)CC1 [Poziotinib (HM781-36B)] | 0.75 °C | 0.07 °C | 0.6 °C | -0.34 °C | 0.65 °C | 0.36 °C | 1.56 °C | 0.49 °C | -0.16 °C | 1.24 °C |
| CC(C)(CCCCCC(O)CCCCCC(C)(C)C(=O)O)C(=O)O | 0.55 °C | 0.54 °C | 0.09 °C | 0.41 °C | -0.23 °C | 0.39 °C | -0.54 °C | 0.29 °C | 0.29 °C | 0.02 °C |
| Nc1ncc(-c2ccnc(Nc3ccncc3)n2)c(CC2CC2)n1 | 0.71 °C | 1.52 °C | 1.79 °C | 0.81 °C | 2.55 °C | 0.87 °C | 0.29 °C | 0.57 °C | 0.15 °C | 0.96 °C |
| C[C@H]1CNC(=O)c2cnn3ccc(nc23)N[C@H](C)c2cc(F)ccc2O1 | -0.06 °C | 4.66 °C | 3.91 °C | -0.18 °C | 0.3 °C | 1.05 °C | 0.15 °C | 1.46 °C | 0.22 °C | 4.57 °C |
| CCc1nc(C(N)=O)c(Nc2ccc(N3CCC(N4CCN(C)CC4)CC3)c(OC)c2)nc1NC1CCOCC1 [Gilteritinib (ASP2215)] | 4.13 °C | 2.42 °C | 2.14 °C | 0.93 °C | 2.59 °C | 3.21 °C | 2.87 °C | 1.66 °C | 0.63 °C | 8.54 °C |
| Cc1c(CN2CCN(C(=O)[C@H](C)O)CC2)sc2c(N3CCOCC3)nc(-c3cnc(N)nc3)nc12 [Apitolisib (GDC-0980, RG7422)] | 0.32 °C | 0.18 °C | 0.13 °C | 0.56 °C | 0.1 °C | 0.49 °C | 0.16 °C | 0.64 °C | 0.53 °C | 0.42 °C |
| CCn1c2ccccc2c2cc(Nc3ccnc(NCCCN4CCOCC4)n3)ccc21 | -0.05 °C | -0.06 °C | 0.59 °C | -0.29 °C | 0.53 °C | 0.58 °C | -0.04 °C | 0.62 °C | 0.13 °C | 0.07 °C |
| C=C(C)[C@@H]1CC[C@]2(C)CC[C@]3(C)[C@H](CC[C@@H]4[C@@]5(C)CC[C@H](O)C(C)(C)[C@@H]5CC[C@]43C)[C@@H]12 [Lupeol] | 0.2 °C | 0.62 °C | 0.32 °C | 0.74 °C | 0.11 °C | 0.67 °C | 0.07 °C | -0.09 °C | -0.11 °C | 0.44 °C |
| O=C(O)c1ccc2c(c1)nc(Nc1cccc(Cl)c1)c1ccncc12 [Silmitasertib (CX-4945)] | 0.84 °C | 2.8 °C | 1.54 °C | 0.77 °C | 2.7 °C | 2.28 °C | 6.15 °C | 0.06 °C | 0.3 °C | 2.54 °C |
